The campaign covered roughly 52,000 compounds. About 4,300 (8.3%) were called active. Rule as the data show it: active = survival mostly below about 52% (no sharp cut-off); inactive = mostly above about 56%. The full list was thinned out, with actives kept by preference.

For the assay, the system named is DeltatarO mutant. The experiment in a line: growth inhibition of S. aureus wild type versus tarO mutant, primary screen, teichoic acid synthesis inhibitors, RN4220, OD600 (AID 463173). The conditions noted are these: OD600, 18 h, stronger effect = lower value, screened at 18.75 µg/mL (by protocol).
With `O=[N+]([O-])c1cc(-c2nc(-c3ccccc3)no2)ccc1NC1CCCCC1`, the survival was 75% (inactive).
For the compound `COc1cc(C2C(C(=O)OCC(C)C)=C(C)N=C3SCCC(=O)N32)ccc1OCc1ccccc1` (configuration not stated), the survival is 46% (active).
The figure for `Cc1ccc(-c2nnc(Nc3ccc(O)cc3)c3ccccc23)cc1S(=O)(=O)NCC1CCCO1` (configuration not stated) is 93% (inactive); for `CC(C)c1ccc(OC(=O)c2cc(-c3ccc(Cl)cc3)on2)cc1` it is 98% (inactive).
The figure for `Cc1ccc(CN(C(=O)c2ccc(OCC(C)C)cc2)c2ccccn2)o1` is 104% (inactive).
Turning to `Cc1nc(-c2ccc(S(=O)(=O)Nc3ccc(OC(F)(F)F)cc3)cc2)co1`, the survival was 78% (inactive).
The figure for `O=C(CN1CCCN(Cc2ccccc2Cl)S1(=O)=O)Nc1ccc2c(c1)OCCO2` is 67% (inactive); for `Cc1cccc(C)c1NC(=O)c1oc2c(c1C)-c1nn(Cc3ccccc3)cc1CC2` it is 23% (active); for `CCOc1cc(CNC(=O)c2ccc3c(c2)NC(=O)C2CCCCN32)cc(OCC)c1OCC` (configuration not stated) it is 107% (inactive).
The figure for `CC1CCc2nc(NC(=O)COc3ccc(C(C)(C)C)cc3)sc2C1` (configuration not stated) is 80% (inactive); for `CCOC(=O)CCc1c(C)nc2c(-c3ccccc3)c(C)[nH]n2c1=O` it is 87% (inactive).
The figure for `COc1cc(C(=O)NC(c2ccc(Cl)cc2)c2cc(Cl)c3cccnc3c2O)cc(OC)c1OC` (configuration not stated) is 85% (inactive); for `CC1=C(C(=O)N2CCN(c3ccc(Cl)cc3)CC2)C2(CCC(C)CC2)OC1=O` (configuration not stated) it is 121% (inactive).
For the compound `CCC(C)(C)n1nnnc1C(C(C)C)N(Cc1cccnc1)Cc1ccco1` (configuration not stated), the survival is 78% (inactive).
Regarding `Cc1ccc(-c2nc3ncccc3o2)cc1NC(=O)c1cccc(OCC(C)C)c1`, the survival was 42% (active).
Take `CCNc1sc(S(C)(=O)=O)nc1S(=O)(=O)c1ccc(C)cc1`: the survival was 125% (inactive).
The figure for `CCCCN(C)CC(O)Cn1cc(/C=C/C(=O)c2ccc(Br)cc2)c2ccccc21` (configuration not stated) is 0% (active); for `CCC(=O)N1CCc2cc(Br)cc(S(=O)(=O)CCC(=O)NCc3ccc(F)cc3)c21` it is 80% (inactive).
The value for `O=C(Nc1nnc(S(=O)(=O)N2CCc3ccccc32)s1)c1ccccc1Cl` was 20% (active); that for `CC1CCN(S(=O)(=O)c2cc(C(=O)NCc3ccc(N(C)C)cc3)n(C)c2)CC1` was 93% (inactive).
The figure for `Cc1ccc(OCC(=O)Nc2ccc3c(c2)sc(=O)n3C)cc1` is 110% (inactive); for `CC(=O)Nc1ccc(NC(=O)c2ccc3c(c2)CCN3S(=O)(=O)c2ccc(Cl)cc2)cc1` it is 113% (inactive); for `COCc1cc(C)nc2c1C(=O)NC(c1ccc(Br)cc1)N2Cc1ccccc1` (configuration not stated) it is 69% (inactive).
With `CCOc1ccc(-c2nonc2NC(=O)c2ccc(C)cc2)cc1OCC`, the survival is 100% (inactive).
`O=C(CSc1cn(CCNC(=O)c2c(F)cccc2F)c2ccccc12)Nc1ccc(F)cc1`: the survival is 128% (inactive).
Take `O=S(=O)(NCCc1nnc2ccc(SCc3ccc(C(F)(F)F)cc3)nn12)c1ccccc1`: the survival was 67% (inactive).
Regarding `CCN1CCN(CCCNC(=O)c2ccc3nc(Cc4ccccc4)oc3c2)CC1`, the survival is 105% (inactive).
The figure for `CCC(=O)N1CCc2cc(Br)cc(S(=O)(=O)N3CCC(C(=O)Nc4ccccc4F)CC3)c21` is 43% (active); for `O=S(=O)(c1ccc2oc(-c3cccnc3)nc2c1)c1ccc2oc(-c3cccnc3)nc2c1` it is 64% (inactive); for `COc1ccc(OC)c(NS(=O)(=O)c2ccc3c(c2)C(C)(C)C(=O)N3C)c1` it is 48% (active).
For `CCOC(=O)c1c(-c2ccccc2)csc1NC(=O)c1cc(-c2cccc(Cl)c2)on1`, the survival is 59% (inactive).
`Cc1nn(CC(=O)Nc2cc(F)ccc2F)c(=O)c2cccn12`: the survival is 94% (inactive).
The value for `COc1ccccc1CNc1ccc(-c2nc(-c3cccnc3)no2)cc1[N+](=O)[O-]` was 78% (inactive); that for `CCN(CC)CCNC(=O)c1cn(CC)c2ccc(S(=O)(=O)N(C)C3CCCCC3)cc2c1=O` was 107% (inactive); that for `COc1ccc(Nc2ncc3c(n2)CCN(Cc2ccccc2C)C3)c(OC)c1` was 91% (inactive).
Regarding `Cc1ccc(CNC(=O)c2nc(SCc3ccc(F)cc3)ncc2Cl)cc1`, the survival was 71% (inactive).
As to `CCOCCn1ccc2c(OCC(=O)Nc3cccc(F)c3)cccc2c1=O`, the survival is 91% (inactive).
The figure for `Cc1occc1C(=O)NN=C1c2ccccc2-c2ccccc21` is 69% (inactive); for `CC(C)CCNC(=O)c1cc(-c2ccc(Br)s2)nc2ccccc12` it is 81% (inactive); for `Cc1ccc2[nH]c(=O)c3cc(C(=O)N(CCCOC(C)C)Cc4ccco4)sc3c2c1` it is 56% (active).
Consider `COc1ccc(CNCCC(c2ccccc2)c2ccc3c(c2)OCO3)cc1` (configuration not stated), for which the survival was -14% (active).
On to `CCOC(=O)CC(NC(=O)Cn1nnc(-c2ccc(C(F)(F)F)cc2)n1)c1ccccc1Cl` (configuration not stated), for which the survival is 73% (inactive).
For `COc1ccc(Nc2ncnc3c2cnn3C)c(OC)c1`, the survival is 89% (inactive).
The value for `Cc1cccc(C(=O)NCCc2nc3ccccc3n2CCC(C)C)c1` was 99% (inactive).
As to `CC(C)(C)c1ccc(OCCOCCn2c(-c3ccc(Cl)cc3)nc3ccccc3c2=O)cc1`, the survival was 115% (inactive).
Take `CC(=O)Nc1nonc1-c1nnc(SCC(=O)Nc2cc(C)cc(C)c2)n1C`: the survival was 52% (inactive).
The value for `c1coc(-c2nc3ccccn3c2Nc2ccc3c(c2)OCCO3)c1` was 53% (active).
The value for `O=C(CCCn1c(=O)c2ccccc2n(Cc2cccc(F)c2)c1=O)NCc1ccccc1Cl` was 74% (inactive); that for `O=C(Nc1nnc(N2CCCCCC2)s1)Nc1cc(F)ccc1F` was 103% (inactive); that for `COc1ccc(OCC(=O)NCC(c2ccc(OC)cc2)N2CCCCC2)cc1` (configuration not stated) was 79% (inactive).
`Cc1cccc(OCCSc2nc3ccc(NC(=O)COc4ccccc4)cc3s2)c1`: the survival was 78% (inactive).
As for `O=C(Nc1cc2c(cc1C(=O)c1ccccc1)OCCO2)c1ccc(Br)cc1`, the survival was 82% (inactive).
Take `COc1cc2c(cc1OC)C(COc1ccccc1OC)N(C(=O)c1ccc(S(=O)(=O)N3CCCC3)cc1)CC2` (configuration not stated): the survival was 32% (active).
Turning to `O=C(Cn1nc(-c2ccccc2)nc(Cc2ccccc2)c1=O)Nc1ccccc1`, the survival is 90% (inactive).
As for `CNC(=O)c1cnc2sc(N3CCC(C)CC3)nn2c1=O`, the survival is 78% (inactive).
On to `OCc1cnc(SCc2ccccc2F)n1Cc1ccc(F)cc1`, for which the survival was 87% (inactive).
Consider `Cc1ccccc1NC(=O)c1c(C)oc2ccc(O)c(CN3CCN(C)CC3)c12`, for which the survival was 77% (inactive).

The values above are taken from PubChem BioAssay AID463173 (ICCB-Longwood Screening Facility, Harvard Medical School, 2010).
